For 14 compounds, growth results are on record in PubChem BioAssay (NCI).

This is part of a sample that, as a whole, favours compounds with a hit. Of some 83,000 tested, about 20% had one in any assay.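 Each cell line was grown in a 96-well plate and treated with one concentration of compound for 48 hours. Values below 10 were considered active.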 Values without a mark were called inactive. Calls of active or inactive are those of the source.

Among the test systems are SR leukemia; RPMI-8226 leukemia; OVCAR-8 ovarian; OVCAR-5 ovarian; OVCAR-4 ovarian; SK-OV-3 ovarian; IGROV1 ovarian; OVCAR-3 ovarian; HS 578T breast; NCI/ADR-RES ovarian.
What all share (assay): NCI-60 one-dose screen, 48 h (100 = growth as untreated, 0 = no growth, -100 = all killed)
Common to all, as to settings: 10 µM unless noted

As to `CC1(C)c2[nH]c3ccccc3c2C[C@]2(C)[C@H]3CC=C4[C@@H]5C[C@@](C)(C(N)=O)CC[C@]5(C)CC[C@@]4(C)[C@]3(C)CC[C@@H]12`, the growth is 34.3% with SR leukemia; 38.3% with RPMI-8226 leukemia; 50.8% in the assay with OVCAR-8 ovarian; 102% in the assay with OVCAR-5 ovarian; 32.4% with OVCAR-4 ovarian; 70.1% with SK-OV-3 ovarian. Besides, the growth in the assay on IGROV1 ovarian is 74.4%; in the assay with OVCAR-3 ovarian, 58.3%; in the assay on HS 578T breast, 91.5%; with NCI/ADR-RES ovarian it was 67.5%.
Turning to `Cc1ccc(Sc2nnc(/N=C3\C(=O)Nc4ccccc43)s2)cc1`, the growth with SR leukemia was 91.4%; in the assay with RPMI-8226 leukemia it was 94.8%; in the assay with OVCAR-8 ovarian, 101%; in the assay on OVCAR-5 ovarian, 102%; in the assay with OVCAR-4 ovarian it was 113%; in the assay with SK-OV-3 ovarian, 110%. Besides, the growth is 88.6% with IGROV1 ovarian, 106% with OVCAR-3 ovarian, 97.5% in the assay with HS 578T breast and 101% in the assay with NCI/ADR-RES ovarian.
Turning to `Cc1cnc(C(=O)NNc2nc3sc4c(c3c(=O)n2C)C(C)CCC4)cn1` (configuration not stated), the growth in the assay on SR leukemia is 12.2%; with RPMI-8226 leukemia, 9.06% (active); in the assay on OVCAR-8 ovarian, 5.29% (active); with OVCAR-5 ovarian, 2.46% (active); in the assay with OVCAR-4 ovarian, -14.7% (active); with SK-OV-3 ovarian, 11.9%. Besides, the growth with IGROV1 ovarian is -18.6% (active); with OVCAR-3 ovarian it was -2.78% (active); in the assay with HS 578T breast, 34.2%.
As for `O=C(Nc1ccc(NC(=O)c2cc(=O)[nH]c3ccccc23)cc1)Nc1cccc(C(F)(F)F)c1`, the growth in the assay on SR leukemia is 61.1%; with RPMI-8226 leukemia it was 74.4%; in the assay with OVCAR-8 ovarian, 65.2%; in the assay on OVCAR-5 ovarian, 84.3%; with OVCAR-4 ovarian, 74.2%; in the assay with SK-OV-3 ovarian, 69.1%. The figures for the growth in the assay on IGROV1 ovarian, in the assay on OVCAR-3 ovarian and in the assay on HS 578T breast were 64.9%, 63.9% and 50.8%, respectively.
With `C=CCc1c2c(c(OC)c3ccoc13)C(=O)/C(=C/c1ccccc1OC)O2`, the growth is 48% in the assay on SR leukemia; 29.2% in the assay on RPMI-8226 leukemia; 39.1% with OVCAR-8 ovarian; 114% in the assay with OVCAR-5 ovarian; 69.7% in the assay with OVCAR-4 ovarian; 79.6% in the assay with SK-OV-3 ovarian. Moreover, the growth is 54.8% in the assay on IGROV1 ovarian, 40.6% with OVCAR-3 ovarian and 58.1% in the assay on HS 578T breast.
Take `CN1CCN(c2ccc(NC(=O)c3nc4ccc5[nH]ncc5c4c4c3CCCC4)cc2C(F)(F)F)CC1`: the growth with SR leukemia was 13.6%; in the assay on RPMI-8226 leukemia, 24.1%; with OVCAR-8 ovarian, 3.3% (active); in the assay on OVCAR-5 ovarian it was 85.5%; in the assay with OVCAR-4 ovarian, 65.2%; in the assay on SK-OV-3 ovarian, 100%. Further, the results for the growth in the assay on IGROV1 ovarian and in the assay on OVCAR-3 ovarian were 4.75% (active) and 11.5%, respectively.
With `CN(Cc1ccc(C(F)(F)F)cc1)CC(O)C(=O)Nc1ccc(Cl)cc1` (configuration not stated), the growth with SR leukemia was -31.3% (active); with RPMI-8226 leukemia, -33.7% (active); in the assay on OVCAR-8 ovarian, 6.23% (active); in the assay with OVCAR-5 ovarian, 27.9%; in the assay on OVCAR-4 ovarian it was 15.6%; in the assay with SK-OV-3 ovarian, 70.7%. Also, the growth in the assay on IGROV1 ovarian is 0.563% (active); with OVCAR-3 ovarian, -40.7% (active); in the assay on HS 578T breast it was 51.7%.
Consider `CCn1c(SCC(=O)c2ccc(Br)cc2)nnc1-c1ccncc1`, for which the growth with SR leukemia was 98.3%; in the assay with RPMI-8226 leukemia, 103%; in the assay on OVCAR-8 ovarian it was 109%; in the assay with OVCAR-5 ovarian, 108%; in the assay with OVCAR-4 ovarian it was 101%; in the assay with SK-OV-3 ovarian it was 118%. The growth in the assay with IGROV1 ovarian is 115%; with OVCAR-3 ovarian, 106%; with HS 578T breast, 105%.
With `C=CCc1c(O)c(C(=O)/C=C/c2ccc(Cl)cc2)c(OC)c2ccoc12`, the growth in the assay on SR leukemia is 17.7%; with RPMI-8226 leukemia it was 8.82% (active); in the assay on OVCAR-8 ovarian it was 42.6%; in the assay with OVCAR-5 ovarian, 100%; with OVCAR-4 ovarian, 57.3%; in the assay on SK-OV-3 ovarian it was 66.4%. Moreover, the growth was 43.3% in the assay on IGROV1 ovarian, 32.8% in the assay on OVCAR-3 ovarian, 81% in the assay with HS 578T breast and 39.1% with NCI/ADR-RES ovarian.
For the compound `Cn1c(-c2ccc(Br)cc2)c(O)c(=O)c2c(F)cccc21`, the growth with SR leukemia was 102%; in the assay with RPMI-8226 leukemia, 104%; in the assay on OVCAR-8 ovarian it was 50.9%; in the assay with OVCAR-5 ovarian, 63.8%; with OVCAR-4 ovarian it was 52.1%; in the assay on SK-OV-3 ovarian, 46.3%. Also, the growth was 48.6% in the assay with IGROV1 ovarian, 51.7% with OVCAR-3 ovarian, 84.9% in the assay on HS 578T breast and 21.8% with NCI/ADR-RES ovarian.
On to `C1=C(N2CCCC2)CCC1`, for which the growth in the assay on SR leukemia is 112%; with RPMI-8226 leukemia, 95.4%; in the assay with OVCAR-8 ovarian it was 104%; in the assay on OVCAR-5 ovarian, 86.2%; with OVCAR-4 ovarian, 98.8%; in the assay with SK-OV-3 ovarian, 131%. The growth with IGROV1 ovarian was 108%; in the assay with OVCAR-3 ovarian, 106%; in the assay with HS 578T breast, 102%.
With `O=CC1(C2(C=O)c3ccccc3-c3ccccc32)c2ccccc2-c2ccccc21`, the growth with SR leukemia was -32.3% (active); with RPMI-8226 leukemia, -24% (active); in the assay on OVCAR-8 ovarian it was -49.9% (active); in the assay with OVCAR-5 ovarian, -40.9% (active); with OVCAR-4 ovarian it was -76.4% (active); with SK-OV-3 ovarian, -65% (active). Further, the growth in the assay with IGROV1 ovarian was -76.4% (active); in the assay on OVCAR-3 ovarian it was -74.7% (active); with HS 578T breast, -4.62% (active); in the assay on NCI/ADR-RES ovarian, -14% (active).
`C=C(C)[C@@H]1CC[C@]2(C(=O)O)CC[C@]3(C)[C@H](CC[C@@H]4[C@@]5(C)C[C@@H](Cc6cn(CCO[C@@H]7O[C@H](COC(C)=O)[C@H](OC(C)=O)[C@H](OC(C)=O)[C@H]7OC(C)=O)nn6)[C@H](O)C(C)(C)[C@@H]5CC[C@]43C)[C@@H]12`: the growth was 48.2% with SR leukemia; 38.3% in the assay with RPMI-8226 leukemia; 77.8% in the assay with OVCAR-8 ovarian; 97.3% in the assay on OVCAR-5 ovarian; 72.8% in the assay with OVCAR-4 ovarian; 80.8% in the assay with SK-OV-3 ovarian. For the same compound, the growth was 59.3% in the assay on IGROV1 ovarian, 67% in the assay with OVCAR-3 ovarian, 51.9% with HS 578T breast and 91.8% in the assay on NCI/ADR-RES ovarian.
In the case of `COC(=O)CNC(=O)[C@H](Cc1ccccc1)NCc1ccncc1`, the growth with SR leukemia is 97%; in the assay on RPMI-8226 leukemia, 91%; with OVCAR-8 ovarian it was 98.3%; in the assay with OVCAR-5 ovarian it was 105%; with OVCAR-4 ovarian, 107%; in the assay on SK-OV-3 ovarian it was 80.7%. Besides, the growth in the assay with IGROV1 ovarian was 104%; in the assay with OVCAR-3 ovarian it was 113%; with HS 578T breast, 106%; in the assay on NCI/ADR-RES ovarian, 103%.
